Mcl1 Noxa PPI = Mcl-1/Noxa binding inhibitors, primary screen, biochemical, TR-FRET, 1536-well; 220,000 tested, 1.5% active; inhibition, % at 21.7 µM; TR-FRET Mcl-1/Noxa peptide binding, 2 h; Induced myeloid leukemia cell differentiation protein Mcl-1 (Homo sapiens), Q07820;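 active means compounds that cut the protein-peptide binding signal by more than 50% relative to plate controls in a single-dose test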;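 further: His-tagged Mcl-1 with rhodamine Noxa BH3 peptide and terbium anti-His antibody; 0% = Mcl-1 plus Noxa peptide wells and 100% = peptide-only wells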
Target sequence (Q07820 whole entry, looked up): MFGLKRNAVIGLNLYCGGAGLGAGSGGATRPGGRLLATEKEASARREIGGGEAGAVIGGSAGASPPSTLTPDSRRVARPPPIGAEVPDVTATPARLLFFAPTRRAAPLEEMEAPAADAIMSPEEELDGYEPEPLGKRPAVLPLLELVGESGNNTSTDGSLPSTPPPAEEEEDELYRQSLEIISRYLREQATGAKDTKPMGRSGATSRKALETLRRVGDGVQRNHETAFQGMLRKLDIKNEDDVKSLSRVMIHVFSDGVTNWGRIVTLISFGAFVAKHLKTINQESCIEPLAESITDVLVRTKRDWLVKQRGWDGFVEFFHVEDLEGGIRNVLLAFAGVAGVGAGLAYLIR
Bcl-xL primary = inhibitors of human Bcl-xL, primary screen, biochemical, fluorescence polarization, HTS; Bcl-2-like protein 1 (Homo sapiens), Q07817; GST-Bcl-xL / FITC-Bim BH3 peptide fluorescence polarization; inhibition, % at 10.9 µM; 320,000 tested, 0.7% active; AID 2129, 2009;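 active means inhibition above the mean of all tested compounds plus 3 SD, cutoff set per campaign, cut at about 30% in these data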;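 further: 0% = DMSO wells and 100% = unlabeled Bim-BH3 peptide competitor; inhibitors lower millipolarization by displacing the labeled peptide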
Target sequence (Q07817 whole entry, looked up): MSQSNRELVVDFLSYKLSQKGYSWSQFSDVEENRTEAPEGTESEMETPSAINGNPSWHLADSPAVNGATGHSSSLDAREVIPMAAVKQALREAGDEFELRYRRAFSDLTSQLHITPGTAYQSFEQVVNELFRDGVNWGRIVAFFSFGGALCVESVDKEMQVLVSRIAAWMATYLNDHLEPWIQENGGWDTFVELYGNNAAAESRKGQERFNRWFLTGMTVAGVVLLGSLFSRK
Mcl1-Bid inh = Mcl-1/Bid binding inhibitors, primary screen, biochemical, TR-FRET, 1536-well; Induced myeloid leukemia cell differentiation protein Mcl-1 (Homo sapiens), Q07820; TR-FRET Mcl-1/Bid-Dy647 peptide binding; inhibition, % at 21.7 µM; 220,000 tested, 0.97% active; AID 1021, 2008;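 active means compounds that cut the binding signal by more than half at the single screening dose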;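 further: His-tagged Mcl-1 with europium anti-His antibody binding Bid BH3 peptide; 0% = Mcl-1 plus peptide wells and 100% = peptide-only wells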
GLD-1 TGE inh = GLD-1/TGE RNA complex disruptors, primary screen, biochemical, fluorescence polarization. Female germline-specific tumor suppressor gld-1 (Caenorhabditis elegans), Q17339. purified GLD-1 + fluorescein TGE RNA. inhibition, % at 5.96 µM. 320,000 tested, 0.44% active. AID 2280, 2010;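 active means percent inhibition above a per-plate cutoff, the plate mean of test compounds plus 3 SD, cut at about 30% in these data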;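 further: 0% = DMSO wells with GLD-1 and probe and 100% = wells lacking GLD-1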
MCL1-BIM inh = inhibitors of MCL1 binding to BIM-BH3, primary screen, biochemical, fluorescence polarization; Induced myeloid leukemia cell differentiation protein Mcl-1 (Homo sapiens), Q07820; GST-MCL1 / FITC-Bim-BH3 fluorescence polarization; inhibition, % at 10.9 µM; 320,000 tested, 0.68% active;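 active means inhibition above the mean inhibition of all tested compounds plus 3 SD, set per campaign, cut at about 40% in these data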;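 further: 0% = DMSO wells and 100% = unlabeled Bim-BH3 peptide control; higher means more loss of mP so more displacement of Bim peptide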
Bim-Mcl-1 = inhibitors of Bim peptide binding to Mcl-1, primary screen, biochemical, bead-based flow cytometry, multiplex; Induced myeloid leukemia cell differentiation protein Mcl-1 (Homo sapiens), Q07820; 190,000 tested, 0.1% active; Bim peptide-Mcl-1 binding; inhibition, % at 10 µM; in the data active means inhibition above about 40%;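 further: 0% = no compound tracer wells and 100% = peptide blocker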
BCLXL inh confirm = Bcl-xL inhibitors blocking Bim BH3 binding, confirmation, counter-screen for MCL1 inhibitor project, biochemical, fluorescence polarization; inhibition, % at 10.9 µM; GST-Bcl-xL / FITC-Bim BH3 peptide FP binding; shares compounds with MCL1-BIM inh; 1,700 tested, 54% active; AID 2166, 2009;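 active means inhibition above a cutoff equal to the mean inhibition of all tested compounds plus 3 SD, cut at about 30% in these data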;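 further: 0% = DMSO wells and 100% = unlabeled Bim BH3 control peptide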
MCL1 inh confirm = inhibitors of MCL1 binding to BIM-BH3, confirmation, biochemical, fluorescence polarization, triplicate. GST-MCL1 / FITC-Bim-BH3 fluorescence polarization. shares compounds with MCL1-BIM inh. 1,700 tested, 61% active. inhibition, % at 10.9 µM. AID 2168, 2009;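 active means inhibition above the average of all tested compounds plus 3 SD, cut at about 40% in these data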;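 further: 0% = DMSO wells and 100% = unlabeled Bim-BH3 control peptide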
GLD1 RNA confirm = GLD-1/TGE RNA binding inhibitors, retest, confirmation, biochemical, fluorescence polarization, triplicate | inhibition, % at 5.96 µM | shares compounds with GLD-1 TGE inh | GLD-1/FL-TGE RNA fluorescence polarization | 550 tested, 10% active;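 active means average inhibition across triplicates above the hit cutoff set in the primary screen, cut at about 32% in these data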;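 further: 0% = GLD-1 with RNA probe and DMSO and 100% = wells lacking GLD-1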
* = called active by the depositor; · = no result shown; + = active, no number. Hits are enriched below; roughly 2.3% of the tested compounds scored in any of these assays.

SMILES	Mcl1 Noxa PPI	Bcl-xL primary	Mcl1-Bid inh	GLD-1 TGE inh	MCL1-BIM inh	Bim-Mcl-1	BCLXL inh confirm	MCL1 inh confirm	GLD1 RNA confirm
CN(C)/C=C1\SC(=S)N(c2ccc(Br)cc2)C1=O	28.7	131.1*	-28.4	73.4*	175.9*	·	+	+	31.8*
N#CC1=C(N)C2=CCCC[C@H]2[C@H](c2cccc(F)c2)C1(C#N)C#N	24.4	44.1*	-55.7	37.3*	45.0*	-7.0	24.0	24.7	1.4
Cc1ccc(C2Nc3ccccc3NC3=C2C(=O)CC(C)(C)C3)c(O)c1 (stereo not drawn)	·	47.1*	·	51.1*	52.1*	·	67.2*	93.7*	1.2
Cc1ccccc1N=C(N)Nc1ccccc1C	·	63.0*	·	43.0*	70.7*	·	63.1*	84.7*	43.4*
O=C1c2cccc3cc([N+](=O)[O-])cc(c23)C(=O)N1/N=C/c1ccc(O)cc1O	89.6*	56.3*	97.8*	59.5*	61.2*	·	27.4	30.7	10.5
O=[N+]([O-])c1cccc(N(CC(O)CN2CCCCC2)S(=O)(=O)c2ccccc2)c1 (stereo not drawn)	·	-2.8	·	-2.4	0.7	·	·	·	·
Cc1ccc(C2OC34CCCCCC3C(C#N)(C(=N)O4)C2(C#N)C#N)cc1 (stereo not drawn)	26.2	23.4	-10.4	16.3	30.0	-2.0	·	·	·
NC(=O)c1ccc(N=Nc2c(-c3ccccc3)[nH]n(-c3ccccc3)c2=O)cc1	-1.4	5.4	-6.6	-3.4	-1.7	-2.0	·	·	·
O=C1CCCC2=C1Sc1ccccc1N2	0.5	58.1*	-4.1	30.7*	69.0*	·	52.9*	78.0*	20.2
O=C(CN1C(=O)/C(=C\c2ccc(F)cc2)Oc2ccccc21)N1CCN(c2ccccn2)CC1	-21.8	1.4	9.3	1.4	2.5	-4.0	·	·	·
O=C1NC(=S)/C(=C\c2ccc(-c3ccccc3Cl)o2)S1	100.2*	57.5*	-27.7	60.1*	61.8*	-2.0	90.9*	115.7*	28.9
COc1ccc(Cl)cc1NC(=O)c1nnn(CC(=O)Nc2ccc(C)c(C)c2)c1N	·	2.4	·	3.8	3.7	·	·	·	·
CCc1ccccc1N1CC(C(=O)Nc2nccs2)CC1=O (stereo not drawn)	·	2.0	·	1.3	1.7	·	·	·	·
N#Cc1c(-c2ccco2)cc(-c2cccnc2)nc1N	62.4*	46.1*	-11.6	44.1*	75.1*	7.0	16.3	11.6	-4.4
Cn1nc(-c2ccccc2)cc1NS(=O)(=O)c1ccc(C#N)cc1	8.0	99.7*	2.9	60.8*	96.9*	·	1.9	-0.7	0.5
O=C(O)c1ccccc1N=Nc1ccc(O)cc1	·	58.3*	·	38.7*	63.5*	·	51.9*	59.8*	33.2*
O=C(C1CCC(=O)N(C2CCCCCC2)C1)N1CCN(c2ccccc2Cl)CC1 (stereo not drawn)	·	89.3*	·	30.8*	56.6*	·	9.7	-3.5	3.5
COc1cc(C2SCC(=O)N2Cc2ccccc2)ccc1O (stereo not drawn)	·	1.1	·	-14.0	-2.7	·	·	·	·
CC(C)Cc1ccc(CN2CCCC(NC(=O)c3cccc(-n4cnnc4)c3)C2)cc1 (stereo not drawn)	·	7.7	·	-1.3	7.7	·	·	·	·
CCC(=O)c1ccc(OC(=O)Cc2ccc(OC)cc2)cc1	·	6.2	·	4.3	7.0	·	·	·	·
Cc1ccc(/C=C2/NC(=O)N(Cc3ccccc3)C2=O)o1	45.3	38.0*	-27.1	49.8*	48.7*	2.0	-48.5	-83.0	-87.9
COCCN(C(=O)CSc1nnc(-c2cccc(F)c2)n1N)c1c(N)n(Cc2ccccc2)c(=O)[nH]c1=O	·	-6.8	·	3.5	-5.1	·	·	·	·
COC(=O)Cn1cnc2c(nnn2-c2ccc(OC)cc2)c1=O	·	3.6	·	-7.2	1.9	·	·	·	·
CCOC(=O)c1c2c3c(cccc3n(C)c1=O)C(=O)c1ccccc1-2	·	54.7*	·	31.9*	53.8*	·	75.7*	89.8*	16.4
O=C(Nc1ccncc1)c1sc2ccccc2c1Cl	7.0	6.2	-14.2	-3.0	2.9	-7.0	·	·	·
SMILES	Mcl1 Noxa PPI	Bcl-xL primary	Mcl1-Bid inh	GLD-1 TGE inh	MCL1-BIM inh	Bim-Mcl-1	BCLXL inh confirm	MCL1 inh confirm	GLD1 RNA confirm
O=C(O)c1cc(S(=O)(=O)N2CC3CC3C2C(=O)O)c(Cl)cc1Cl (stereo not drawn)	·	1.1	·	-1.6	1.2	·	·	·	·
CC1(OC(=O)C2CCCC2)C(=O)C=C2C=C3CCCN3C=C2C1=O (stereo not drawn)	·	18.2	·	14.3	29.1	·	·	·	·
Cc1ccc2c3c(cccc13)-c1ccccc1C2=O	13.1	36.5*	-1.1	43.1*	42.1*	11.0	27.1	30.6	39.4*
COc1ccc(Cl)cc1NC(=O)C1CCN(C(=O)C2CC(=O)N(c3ccc(C)cc3)C2)CC1 (stereo not drawn)	·	5.1	·	-1.2	1.2	·	·	·	·
CN(C)c1ccc(C(CNC(=O)c2ccc(-c3ccccc3)cc2)N2CCOCC2)cc1 (stereo not drawn)	·	80.0*	·	37.3*	88.5*	·	5.7	-2.4	-2.5
Nc1nc2ccccc2n1C(=O)c1cccs1	22.1	3.4	9.3	2.1	5.5	-3.0	·	·	·

Bioassay records: PubChem, several laboratories
